From PubChem BioAssay (NCATS)
Records with an inconclusive call do not appear. Active and inactive are the calls of the source. Calls follow the shape of the dose curve; as a rule, active = well fitted curve in the direction sought with a large enough effect; inconclusive = small, poorly fitted or top-dose-only effect, or another doubt; inactive = no such curve, though single readings can be large; an effect the other way counts as inactive or inconclusive.

Key:
[1] = biological target: Cellular tumor antigen p53 (Homo sapiens) (UniProt P04637); test: Primary qHTS for small molecule compounds that upregulate eGFP-tagged delta133p53alpha (in N-terminal) cells. (AID 2060322); conditions: NCI-H358 eGFP-delta133p53alpha fluorescence, 24 h; activation: stronger effect = higher value;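 also: series mostly up to about 56 µM; 0% = DMSO vehicle and 100% = reference activator; nearly all actives have a fitted effect of over 75% in size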
Sequence of Cellular tumor antigen p53 (Homo sapiens) (P04637 whole entry, looked up): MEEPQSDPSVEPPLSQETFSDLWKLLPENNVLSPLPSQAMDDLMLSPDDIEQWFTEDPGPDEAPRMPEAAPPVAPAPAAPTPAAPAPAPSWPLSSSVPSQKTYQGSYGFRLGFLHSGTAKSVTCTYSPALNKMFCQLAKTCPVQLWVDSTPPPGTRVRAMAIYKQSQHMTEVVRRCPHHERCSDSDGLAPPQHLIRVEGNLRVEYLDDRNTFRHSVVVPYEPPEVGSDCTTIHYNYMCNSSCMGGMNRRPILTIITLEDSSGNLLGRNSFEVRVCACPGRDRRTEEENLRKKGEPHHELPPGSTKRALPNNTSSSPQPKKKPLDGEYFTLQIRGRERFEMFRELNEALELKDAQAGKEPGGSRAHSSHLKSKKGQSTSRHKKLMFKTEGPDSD
Outline: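 NCI-H358 cells pre-induced 24 h with 10 ng/ml doxycycline to express N-terminal eGFP-delta133p53alpha, then dosed 24 h at 37C without doxycycline; fixed, Hoechst-stained, GFP intensity by laser scanning cytometry, normalized to DMSO (0%) and 57.5 uM 5-azacytidine (100%).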

[2] = biological target: Aldehyde dehydrogenase, mitochondrial (Homo sapiens) (UniProt P05091); test: qHTS for Inhibitors of the Aldehyde Dehydrogenase Family (ALDH2) Primary screen (AID 2061308);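 also: plate controls were vehicle for no effect and reference inhibitor for full effect; nearly all actives have a fitted effect of over 55% in size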
[3] = biological target: Retinaldehyde dehydrogenase 3 (Homo sapiens) (UniProt P47895); test: qHTS for Inhibitors of the Aldehyde Dehydrogenase Family (ALDH1A3) Primary screen (AID 2061315);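 also: plate controls were DMSO vehicle for no effect and reference inhibitor for full effect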

N#Cc1cccc(C(=O)Nc2cc(-c3ccccc3)nn2-c2ccccc2)c1
inactive: activation [1] -0.893% | Potency [2] | Potency [3]

CC1=C(CO)CC(C(C)C2CCC3C4CC=C5CC(OC6OC(COC7OC(CO)C(O)C(O)C7O)C(O)C(O)C6O)CC(O)C5(C)C4CCC23C)OC1=O (centres undefined)
inactive: activation [1] 3.05% | Potency [2] | Potency [3]

C/C=C(/C)C(=O)OC1CC(C)(C)CC2C3=CCC4C5(C)CCC(OC6OC(C)C(OC7OC(C(=O)O)C(O)C(OC8OC(CO)C(O)C(O)C8OC8OC(CO)C(O)C(O)C8O)C7O)C(O)C6O)C(C)(C)C5CCC4(C)C3(C)C(OC(=O)/C=C/C=C/C=C/CCC)C(OC(C)=O)C12CO (centres undefined)
inactive: activation [1] 14.5% | activity change, negative = inhibition [2] 6.9% [at 11.2 µM] | activity change, negative = inhibition [3] 9.07% [at 11.2 µM]

O=C(/C=C/c1ccc(O)cc1)OC[C@H]1O[C@H](O[C@@]2(CO)O[C@@H](CO)[C@H](O)[C@H]2O)[C@H](O)[C@@H](O)[C@@H]1O
inactive: activation [1] 6.25% | Potency [2] | Potency [3]

C=C1OC2CC(C(=O)O)C=CC2NC1=O (centres undefined)
inactive: activation [1] -19.8% | Potency [2] | Potency [3]

CC(C)=CCC/C(C)=C/CC/C(C)=C/CC[C@]1(C)CCc2cc(O)cc(C)c2O1
inactive: activation [1] -3.05% | Potency [2] | Potency [3]

COc1cc(C2c3cc(O)c(OC)cc3CC(CO)C2CO)ccc1O (centres undefined)
inactive: activation [1] 8.93% | Potency [2] | Potency [3]

C[C@@]12C[C@]3(O)O[C@H](O1)[C@]1(COC(=O)c4ccccc4)[C@H]3C[C@@]12O[C@@H]1O[C@H](CO)[C@@H](O)[C@H](O)[C@H]1O
inactive: activation [1] 25% | Potency [2] | Potency [3]
